Source: PubChem (The Scripps Research Institute Molecular Screening Center)
GPR151 activ = activators of human GPR151, primary screen, cell-based, PathHunter beta-arrestin, luminescence. PathHunter beta-arrestin GPR151 cells. activation, % at 11.2 µM. 1% of 650,000 active. AID 1508602, 2020; in the data active = activation above about 4.9%;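 note: 0% = median of compound wells and 100% = cells with positive control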
Target sequence (Q8TDV0 whole entry, looked up): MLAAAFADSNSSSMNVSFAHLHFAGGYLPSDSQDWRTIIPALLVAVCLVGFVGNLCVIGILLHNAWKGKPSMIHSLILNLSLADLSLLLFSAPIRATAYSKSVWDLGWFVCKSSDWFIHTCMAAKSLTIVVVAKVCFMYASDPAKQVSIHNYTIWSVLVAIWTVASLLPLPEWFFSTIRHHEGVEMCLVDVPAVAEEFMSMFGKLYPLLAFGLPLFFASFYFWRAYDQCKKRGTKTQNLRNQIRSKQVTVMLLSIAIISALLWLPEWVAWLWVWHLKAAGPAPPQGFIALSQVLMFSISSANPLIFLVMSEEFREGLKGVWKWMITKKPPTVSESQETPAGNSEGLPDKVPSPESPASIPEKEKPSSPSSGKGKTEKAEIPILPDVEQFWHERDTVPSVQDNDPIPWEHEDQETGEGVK
MITF inh = MITF inhibitors, primary screen, biochemical, AlphaScreen, human | AlphaScreen MITF homodimerization, bead proximity signal | inhibition, % at 2.6 µM | 0.91% of 650,000 active | AID 1259374, 2018; in the data active = inhibition above about 50%;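 note: 0% = vehicle wells with protein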
TEAD-YAP inh = TEAD-YAP interaction inhibition, primary screen, TEAD-YAP interaction inhibitor project, luminescence, HEK-TIYL cells. TEAD-Gal4/YAP UAS-luciferase luminescence. inhibition, % at 9.12 µM. 1.4% of 640,000 active; in the data active = inhibition above about 32%;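 note: 0% = median of test compound wells and 100% = reference inhibitor wells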
FBW7 activator = FBW7 E3 ligase activators, primary screen, biochemical, AlphaScreen, human; AID 1259310, 2017; normalized activity (activation), % at 26.1 µM; AlphaScreen FBW7–phospho-cyclin E peptide binding, activator screen; 0.13% of 650,000 active; in the data active = normalized activity above about 1.9%;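 note: purified mutant Fbw7 with reduced substrate affinity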
MITF inh conf = MITF inhibitors, retest of hits, confirmation, biochemical, AlphaScreen, triplicate. shares compounds with MITF inh. AlphaScreen MITF homodimerization, biotin/His-MITF beads. inhibition, % at 2.6 µM. 16% of 4,700 active. AID 1259372, 2018;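 active = inhibition above a cutoff derived from the DMSO control wells, cut at about 28% in these data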;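 note: 0% = MITF dimer wells with DMSO only; inhibitors lower the bead chemiluminescence by keeping MITF from dimerizing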
AS interf DR = AlphaScreen optical interference compounds, dose response, counter-screen, biochemical, HTS; shares compounds with MITF inh; AlphaScreen optical interference counterscreen, cell-free; IC50, µM; 6% of 480 active; AID 1259373, 2018; call rule not given here
AS interf ctr = AlphaScreen optical interference compounds, counter-screen for MITF inhibitor project, biochemical, triplicate | shares compounds with MITF inh | LysRS AlphaScreen counterscreen, signal interference | inhibition, % at 2.6 µM | 7.6% of 4,700 active | AID 1259376, 2018;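 active = inhibition above a cutoff derived from the DMSO control wells, cut at about 30% in these data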
An asterisk follows results filed as active; x = no result given. An excerpt weighted towards active compounds, which were near 3.5% of everything screened.

SMILES | GPR151 activ | MITF inh | TEAD-YAP inh | FBW7 activator | MITF inh conf | AS interf ctr | others
COc1ccc(CN2CCN(Cc3ccccc3OC)CC2)cc1 | 0 | 77* | -8 | 0 | 31* | 17 | AS interf DR=>7.3
CCN1CCN(Cc2ccccc2Cl)CC1 | 0 | -11 | 10 | 0 | x | x
CN(C)C1C(=O)C(C(N)=O)=C(O)C2(O)C(=O)C3=C(O)c4c(O)cccc4C(C)(O)C3CC12 (stereo not drawn) | -1 | 51* | 15 | 0 | 43* | 3 | AS interf DR=>6.5
COc1cccc(CN2CCN(Cc3ccc(F)cc3)CC2)c1 | -1 | 72* | -18 | 0 | 10 | 14
CCC(C)N1CCN(Cc2ccc(OC)c(OC)c2)CC1 (stereo not drawn) | 0 | 64* | 8 | 0 | 2 | 10
COc1ccccc1-n1c(/C=C/c2ccc([N+](=O)[O-])cc2)nc2ccccc2c1=O | -1 | -15 | 16 | 0 | x | x
COc1cc(C)c(CN2CCN(CCO)CC2)cc1C | 1 | 51* | 2 | 0 | 2 | 5
CCc1ccc(CN2CCN(C(C)C)CC2)cc1 | -2 | 81* | -8 | 0 | 29* | -9 | AS interf DR=>6.9
CCc1ccc(CN2CCN(Cc3ccccc3Br)CC2)cc1 | 1 | 57* | 3 | 0 | -2 | 6
CCOc1ccc(-n2c(/C=C/c3ccc(OC)cc3)nc3ccccc3c2=O)cc1 | 0 | -8 | 12 | 0 | x | x
O=C(Nc1c(Cl)cccc1Cl)C(Cl)(Cl)Cl | 0 | -8 | -8 | 0 | x | x
COc1ccccc1CN1CCN(Cc2ccc(C)cc2)CC1 | 0 | 76* | 8 | 0 | 3 | 8
Fc1ccc(CN2CCN(Cc3ccc(Cl)cc3)CC2)cc1 | 0 | 68* | 10 | 0 | 2 | 16
CCCN1CCC[C@@H]2Cc3nc(N)ncc3C[C@H]21 | -1 | 1 | -2 | 0 | x | x
O=C(COc1ccc(Cl)cc1)N1CCN(C2C3CC4CC(C3)CC2C4)CC1 (stereo not drawn) | 0 | 50 | -2 | 0 | x | x
O=C(NC(=S)N1CCCCC1c1cccnc1)c1ccco1 (stereo not drawn) | 0 | 6 | 2 | 0 | x | x
COc1cccc(N2CCN(Cc3ccc([N+](=O)[O-])cc3)CC2)c1 | -1 | 57* | 9 | 0 | 3 | 3
CSc1ccc(CN2CCN(Cc3ccc(Br)cc3)CC2)cc1 | 2 | 78* | -2 | 0 | 14 | 13
COc1ccc(CC2NCCc3cc(OC)c(OC)cc32)cc1OC (stereo not drawn) | -1 | 84* | -1 | 0 | 101* | 4 | AS interf DR=3.4*
Fc1ccccc1CN1CCN(Cc2ccccc2Cl)CC1 | 1 | 65* | 7 | 0 | 5 | 18
CC(C)C/C(=N/O)c1c[nH]c2ccccc12 | 2 | -4 | -4 | 0 | x | x
O=[N+]([O-])c1cccc(CN2CCN(Cc3ccc(F)cc3)CC2)c1 | 0 | 66* | 5 | 0 | -16 | -5
COc1ccccc1CN1CCN(Cc2cccc(Cl)c2)CC1 | 1 | 69* | -8 | 0 | 14 | -7
Cc1[nH]c2ccccc2c1CCNCc1ccc([N+](=O)[O-])cc1 | 1 | 25 | 2 | 0 | x | x
COCC(=O)Oc1ccc(/C=C/[N+](=O)[O-])cc1OC | -1 | -1 | 1 | 0 | x | x
SMILES | GPR151 activ | MITF inh | TEAD-YAP inh | FBW7 activator | MITF inh conf | AS interf ctr | others
O=C1NC(=S)NC(=O)C1=Cc1cccc(O)c1 | 0 | 1 | 15 | 0 | x | x
Cc1cc(C=C2C(=O)NC(=S)NC2=O)c(C)n1-c1ccccc1Cl | 2 | 11 | 0 | 0 | x | x
CC(=O)c1ccc(N2CCN(Cc3cccc(Cl)c3)CC2)cc1 | 1 | 33 | -2 | 0 | x | x
Cc1ccccc1CN1CCN(C(=O)COc2ccccc2)CC1 | 2 | 60* | -2 | 0 | 8 | 9
COc1ccc(CNCCc2ccccc2)cc1Cl | 1 | 14 | 2 | 0 | x | x
CN1CCN(c2nc3ccc([N+](=O)[O-])cc3s2)CC1 | -1 | 9 | -60 | 0 | x | x
OC1/C(=C\c2ccccc2Cl)N2CCC1CC2 (stereo not drawn) | 0 | 16 | -1 | 0 | x | x
